# From PubChem BioAssay
# Sampled rows, rich in hits. Any-hit rate of the full collection: about 3.4%.
# PP5 primary: PP5 phosphatase inhibitors, primary screen, biochemical, fluorescence; Serine/threonine-protein phosphatase 5 (Homo sapiens), P53041; purified PP5c, OMFP substrate fluorescence; inhibition, % at 6.7 µM; 320,000 compounds, 0.18% hits; AID 1987, 2009;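 active = inhibition above the campaign's mean inhibition across all tested compounds plus 3 SD, cut at about 9.5% in these data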;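 also: 0% = DMSO only and 100% = 100 µM cantharidin control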
# PP1 inh: PP1-alpha phosphatase inhibitors, primary screen, counter-screen for PP5 inhibitor project, biochemical, fluorescence, OMFP substrate, single point | Serine/threonine-protein phosphatase PP1-alpha catalytic subunit (Homo sapiens), P62136 | purified PP1alpha | inhibition, % at 6.7 µM | 320,000 compounds, 0.9% hits | AID 2235, 2010;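 active = inhibition above the mean inhibition of all tested compounds plus 3 SD, computed separately for each screening campaign, cut at about 15% in these data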
# PAFAH1B2 inh: PAFAH1B2 enzyme inhibitors, primary screen, biochemical, fluorescence polarization, human. inhibition, % at 3.39 µM. Platelet-activating factor acetylhydrolase IB subunit alpha2 (Homo sapiens), P68402. 340,000 compounds, 1.2% hits. recombinant PAFAH1B2, FP-rhodamine activity probe;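 active = inhibition above the mean of all tested compounds plus 3 SD, cut at about 24% in these data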;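 also: 0% = enzyme with DMSO and 100% = wells lacking PAFAH1B2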
# PAFAH2 inh: PAFAH2 enzyme inhibitors, primary screen, biochemical, fluorescence polarization, human. inhibition, % at 3.39 µM. 340,000 compounds, 0.99% hits. Platelet-activating factor acetylhydrolase 2, cytoplasmic (Homo sapiens), Q99487. recombinant PAFAH2, FP-rhodamine activity probe;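 active = inhibition above the mean over all tested compounds plus 3 SD, cut at about 30% in these data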;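 also: inhibitors block probe labeling of enzyme so polarization drops; 0% = enzyme with DMSO and 100% = wells lacking PAFAH2 protein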
# PAFAH1B3 inh: PAFAH1B3 enzyme inhibitors, primary screen, biochemical, fluorescence polarization, human; recombinant PAFAH1B3, FP-rhodamine probe; 340,000 compounds, 0.28% hits; Platelet-activating factor acetylhydrolase IB subunit alpha1 (Homo sapiens), Q15102; inhibition, % at 3.39 µM;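 active = inhibition above the screen-wide average of all tested compounds plus 3 SD, cut at about 25% in these data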;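 also: 0% = enzyme with DMSO only and 100% = wells lacking PAFAH1B3 protein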
# pPAFAH FP inh: pPAFAH enzyme inhibitors, primary screen, biochemical, fluorescence polarization, human; Platelet-activating factor acetylhydrolase (Homo sapiens), Q13093; recombinant pPAFAH, FP-rhodamine probe fluorescence polarization; inhibition, % at 3.39 µM; 330,000 compounds, 1.5% hits; AID 463082, 2010;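 active = inhibition above the mean inhibition across the screen plus 3 SD, cut at about 25% in these data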;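 also: inhibitors block binding of the rhodamine activity-based probe so polarization drops; 0% = enzyme with DMSO and 100% = wells lacking pPAFAH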
# Target sequence (Q13093 whole entry, looked up): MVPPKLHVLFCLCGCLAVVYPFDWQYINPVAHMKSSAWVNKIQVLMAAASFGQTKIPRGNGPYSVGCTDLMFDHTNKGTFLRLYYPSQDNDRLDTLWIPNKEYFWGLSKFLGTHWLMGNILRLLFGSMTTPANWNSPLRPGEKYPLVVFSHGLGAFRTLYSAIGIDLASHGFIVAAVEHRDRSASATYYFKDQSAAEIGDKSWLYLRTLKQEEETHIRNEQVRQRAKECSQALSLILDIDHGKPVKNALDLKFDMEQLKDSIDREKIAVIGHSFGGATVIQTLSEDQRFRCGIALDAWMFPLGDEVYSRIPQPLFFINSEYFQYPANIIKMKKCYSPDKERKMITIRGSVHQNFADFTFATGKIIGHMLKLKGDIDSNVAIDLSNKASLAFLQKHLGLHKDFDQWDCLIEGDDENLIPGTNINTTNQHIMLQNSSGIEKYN
# PAFAH2 FP conf: PAFAH2 enzyme inhibitors, confirmation, biochemical, fluorescence polarization, human. shares compounds with PAFAH2 inh. recombinant PAFAH2, FP-rhodamine activity probe. inhibition, % at 3.39 µM. 2,300 compounds, 65% hits. AID 493030, 2011;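 active = mean inhibition over three repeats above a set limit taken from the earlier primary screen, cut at about 30% in these data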;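 also: inhibitor blocks binding of rhodamine activity probe so polarization falls; 0% = enzyme with DMSO and 100% = wells lacking PAFAH2 protein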
# * marks the source's active call; other numbers are inactive results; . = no result given.
SMILES,PP5 primary,PP1 inh,PAFAH1B2 inh,PAFAH2 inh,PAFAH1B3 inh,pPAFAH FP inh,PAFAH2 FP conf
CCN(CC)c1ccc(C(=O)OCC(=O)N(C)Cc2ccccc2)cc1,-3,2,1,48*,4,15,36*
CCCc1nc2oc3ccccc3c(=O)c2c(=O)n1-c1ccccc1,7,1,.,.,.,-2,.
Cc1cc(=O)[nH]c(N/N=C/c2ccc(-c3ccc([N+](=O)[O-])cc3)o2)n1,1,5,6,8,5,4,.
COc1ccc(N2CSC3=C(C#N)C(c4cccc(OC)c4OC)CC(=O)N3C2)cc1 (stereo not drawn),1,5,6,6,-3,-2,.
CCC(c1nnnn1CCc1ccccc1)N(Cc1ccco1)Cc1cc2cc(C)cc(C)c2[nH]c1=O (stereo not drawn),8,14,0,-2,-8,0,.
CC(NC(=O)c1ccc(N(C)C)cc1)C1CC2CCC1C2 (stereo not drawn),.,.,12,46*,0,.,33*
CC(C)NC(=O)COC(=O)c1ccc(O)cc1,-9,0,3,48*,5,-4,24
C=C(C)c1cccc(C(C)(C)NC(=O)NNC(=O)c2ccccc2O)c1,3,4,1,35*,19,1,30
Cc1ccsc1C(=O)OCC(=O)N(C)C1CCCCC1,.,.,13,36*,3,3,17
O=C(O)c1cccnc1SC1CC(=O)N(c2cccc(C(F)(F)F)c2)C1=O (stereo not drawn),-2,-4,7,5,0,1,.
Cc1ccc(S(=O)(=O)N2CCCCC2)cc1NC(=O)COC(=O)c1ccccc1F,-1,0,-5,52*,0,12,53*
O=C(CSc1ncc(-c2ccc(F)cc2)[nH]1)NCc1ccco1,-1,-4,8,-4,-3,1,.
COc1ccc(C(=O)/C=C/N2CCCCC2)cc1OC,2,-2,8,3,2,4,.
COc1cc(OC)cc(C(=O)NCCC(c2ccccc2)c2ccccc2)c1,-5,12,3,-1,5,-8,.
COc1ccc(CNC(=O)CN(C(=O)CCC(=O)Nc2ccccn2)c2cc(C)ccc2C)cc1,2,2,-1,-2,1,5,.
CC1Cc2ccccc2N1S(=O)(=O)c1cccc(C(=O)OCC(=O)NCc2ccco2)c1 (stereo not drawn),3,-1,10,33*,4,18,22
COC(=O)c1ccc(C23CC4(C2)[C@H](CN(Cc2cccnc2)[C@@H]4c2ccccc2)C3c2ccccc2)cc1 (stereo partly drawn),3,8,-1,-6,-15,3,.
Cc1cc(C)n2c(SCC(O)=C(C#N)c3nc4ccccc4[nH]3)nnc2n1,.,.,2,3,3,.,.
CN(C)S(=O)(=O)c1cccc(NC(=O)COC(=O)/C=C/c2ccc([N+](=O)[O-])cc2)c1,0,3,1,34*,1,12,20
CCN(CC)C(=O)C1CCN(S(=O)(=O)c2ccc3oc4ccccc4c3c2)CC1,6,10,0,-3,6,-4,.
Cc1noc(C)c1C(=O)NC(C)C12CC3CC(CC(C3)C1)C2 (stereo not drawn),3,3,23,-5,-3,-2,.
CC(Oc1ccccc1Cl)C(=O)N(Cc1cccs1)C1CCS(=O)(=O)C1 (stereo not drawn),3,-2,0,7,6,-2,.
CC(C)(C)c1nc[nH]c(=O)c1Br,2,1,5,63*,5,8,41*
O=C(OCc1ccccc1Cl)c1cccnc1Cl,1,-1,4,0,-1,10,.
Cc1ccccc1NC(=O)C1Cc2ccccc2C(=O)O1 (stereo not drawn),3,0,4,36*,13,11,30*
COC/C=C/C1=CC2=CC(=O)C(C)(OC(=O)c3cnc4ccccc4n3)C(=O)C2=CN1CCOC (stereo not drawn),2,2,-2,9,-1,7,.
